In PubChem BioAssay AID1159580 (chemical genetic matrix, 2015):
Values joined by “and” are separate entries in the source; they are usually repeats but may differ in a detail not shown here. Identical values can stand only once. About 2,000 (36%) of roughly 5,500 compounds were called active. Another 18% or so got no clear call; they are omitted. Rule as the data show it: active = normalized growth mostly below about 0.91 (no sharp cut-off); inconclusive = no clear call, values can overlap the other calls; inactive = mostly above about 0.92. The list shows a part of the results.

Experiment: chemical genetic growth profiling, strain panel (AID 1159580);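 also: tested at 20 µM; growth read once vehicle control cultures reached saturation at 30 °C; 1 = growth at the plate median or of vehicle wells; lower values mean less growth of the strain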
Settings: S. cerevisiae deletion strains, growth OD

Measured: normalized growth

CCCCC[C@H](CC(=O)NO)C(=O)N[C@H](C(=O)N1CCC[C@H]1CO)C(C)C
inactive: locus YAL013W, strain DEP1, hits give low values 0.979 | locus YAL021C, strain ccr4, hits give low values 1.02 | locus YAL026C, strain drs2, hits give low values 1.01 | locus YAL030W, strain snc1, hits give low values 1 | locus YBL061C, strain skt5, hits give low values 1.01 | locus YBR009C, strain hhf1, hits give low values 1.02 | locus YBR021W, strain FUR4, hits give low values 1.04 | locus YBR023C, strain chs3, hits give low values 1.01 | locus YBR171W, strain sec66, hits give low values 1.02 | locus YBR229C, strain ROT2, hits give low values 1 | locus YBR231C, strain swc5, hits give low values 1.02 | locus YBR279W, strain paf1, hits give low values 1.02 | locus YCL011C, strain gbp2, hits give low values 1.01 | locus YCL016C, strain dcc1, hits give low values 1.01 | locus YCL029C, strain bik1, hits give low values 1.02 | locus YCL061C, strain MRC1, hits give low values 1.01 | locus YCL069W, strain vba3, hits give low values 1.01 | locus YCR088W, strain abp1, hits give low values 1.01 | locus YDL005C, strain med2, hits give low values 1.02 | locus YDL035C, strain GPR1, hits give low values 0.989 | locus YDL040C, strain nat1, hits give low values 1.02 | locus YDL074C, strain BRE1, hits give low values 1.02 | locus YDL101C, strain DUN1, hits give low values 1.02 | locus YDL185W, strain tfp1, hits give low values 1.01 | locus YDL192W, strain arf1, hits give low values 1.02 | locus YDR001C, strain nth1, hits give low values 1.01 | locus YDR069C, strain doa4, hits give low values 1.03 | locus YDR101C, strain arx1, hits give low values 1.03 | locus YDR137W, strain rgp1, hits give low values 0.972 | locus YDR150W, strain NUM1, hits give low values 1.02 | locus YDR159W, strain sac3, hits give low values 1.03 | locus YDR162C, strain NBP2, hits give low values 0.988 | locus YDR195W, strain ref2 1 | locus YDR297W, strain sur2, hits give low values 1.02 | locus YDR318W, strain mcm21, hits give low values 1.01 | locus YDR334W, strain swr1, hits give low values 1.01 | locus YDR335W, strain msn5, hits give low values 1.02 | locus YDR388W, hits give low values 1.02 | locus YDR392W, strain spt3, hits give low values 1.04 | locus YDR502C, strain sam2, hits give low values 1 | locus YEL003W, strain gim4, hits give low values 1.02 | locus YEL037C, strain rad23, hits give low values 1 | locus YEL061C, strain CIN8 (second series), hits give low values 1.01 | locus YEL061C, strain CIN8, hits give low values 1.01 | locus YER015W, strain faa2, hits give low values 1.02 | locus YER016W, strain bim1, hits give low values 1.01 | locus YER110C, hits give low values 1.03 | locus YER111C, strain swi4, hits give low values 1.02 | locus YER155C, strain BEM2 (second series), hits give low values 1.02 | locus YER155C, strain BEM2, hits give low values 1.01 | locus YER167W, strain BCK2, hits give low values 0.999 | locus YFR010W, strain ubp6, hits give low values 1.01 | locus YGL078C, strain dbp3, hits give low values 1.02 | locus YGL086W, strain mad1, hits give low values 1.01 | locus YGL167C, strain pmr1, hits give low values 1.01 | locus YGL173C, strain kem1, hits give low values 1.03 | locus YGL227W, strain vid30, hits give low values 1.02 | locus YGL240W, strain doc1, hits give low values 1.03 | locus YGL248W, strain PDE1, hits give low values 1.02 | locus YGL253W, strain hxk2, hits give low values 1.01 | locus YGR078C, strain PAC10, hits give low values 1.01 | locus YGR135W, strain pre9, hits give low values 1.01 | locus YGR252W, strain gcn5, hits give low values 1.02 | locus YHR013C, strain ard1, hits give low values 1.03 | locus YHR027C, strain rpn1, hits give low values 1.02 | locus YHR030C, strain SLT2, hits give low values 1.01 and 0.992 | locus YHR079C, strain IRE1 (second series), hits give low values 1.03 | locus YHR079C, strain IRE1, hits give low values 0.973 | locus YHR094C, strain hxt1, hits give low values 1.01 | locus YHR129C, strain ARP1, hits give low values 1.02 | locus YHR142W, strain chs7, hits give low values 1.01 | locus YHR200W, strain rpn10, hits give low values 1.01 | locus YIL066C, strain RNR3, hits give low values 0.999 | locus YIL073C, strain SPO22, hits give low values 1.06 | locus YIL125W, strain kgd1, hits give low values 1.02 | locus YIR030C, strain dcg1, hits give low values 1.02 | locus YJL092W, strain hpr5, hits give low values 1.01 | locus YJL095W, strain BCK1 (second series), hits give low values 1.02 | locus YJL095W, strain BCK1, hits give low values 1.02 and 0.977 | locus YJL115W, strain asf1, hits give low values 1 | locus YJL129C, strain trk1, hits give low values 1.03 | locus YJL134W, strain LCB3, hits give low values 1.01 | locus YJL154C, strain vps35, hits give low values 1 | locus YJL164C, strain tpk1, hits give low values 1.03 | locus YJL166W, strain qcr8, hits give low values 1.02 | locus YJL168C, strain set2, hits give low values 1.01 | locus YJL187C, strain SWE1 (second series), hits give low values 1.04 | locus YJL187C, strain SWE1, hits give low values 1.02
